Screening results: PubChem BioAssay, National Center for Advancing Translational Sciences (NCATS)
ELG1 DNA repair = qHTS screen for small molecules that inhibit ELG1-dependent DNA repair in human embryonic kidney (HEK293T) cells expressing luciferase-tagged ELG1. Potency, µM (doses to about 46.1 µM), actives largely listed as inhibitors. HEK293T ELG1-luciferase reporter, luminescence, 16 h; DNA damage induced by 5-fluorouridine. 2.3% of 330,000 active; also: nearly all actives have a fitted effect of over 55% in size
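Luminescence from the luciferase reporter, measured 30 min after ONE-Glo reagent at room temperature, was the read-out. Beforehand, 2,000 cells per well were exposed for 16 hr at 37 °C to 5-fluorouridine together with compound or vehicle.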
NPC1 promoter act = qHTS Assay for NPC1 Promoter Activators; AID 485313, 2010; Potency, µM (top dose mostly 9.22 µM), hits mostly activators; Huh7 NPC1 promoter luciferase reporter, 24 h; 2.4% of 320,000 active; also: nearly all actives have a fitted effect of over 60% in size
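Luminescence from an NPC1 promoter-driven luciferase reporter in stably transfected Huh7 cells was measured after 24 h compound treatment at 37 °C, followed by 10 min ambient incubation with luciferase detection reagent.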
ELG1 genotox = qHTS screen for small molecules that induce genotoxicity in human embryonic kidney (HEK293T) cells expressing luciferase-tagged ELG1; 1.3% of 330,000 active; HEK293T ELG1-luciferase reporter, luminescence, 16 h; Potency, µM (highest dose often 46 µM), most hits filed as activators; also: nearly all actives have a fitted effect of over 60% in size
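Reporter readout depends on ELG1 protein level, which increases with genetic stress. After 16 hr compound exposure at 37 °C, luciferase activity was quantified using ONE-Glo.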
Rab9 prom act = qHTS Assay for Rab9 Promoter Activators. AID 485297, 2010. Potency, µM (highest dose often 9.22 µM), hits mostly activators. 2.8% of 320,000 active. Huh7 Rab9 promoter-luciferase reporter, luminescence, 24 h; also: nearly all actives have a fitted effect of over 60% in size
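Huh7 cells stably carrying Rab9 promoter–luciferase reporter, plated 1500 cells/well, compound added after 2 h and incubated 24 h at 37 °C; luciferase luminescence then read after 10 min with detection reagent.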
SMN2 splice up = qHTS Assay for Enhancers of SMN2 Splice Variant Expression | AID 1458, 2008 | Potency, µM (top dose mostly 46.1 µM), usual class: activators | HEK293 SMN2-luciferase splicing reporter, luminescence, 30-36 h | 2.8% of 210,000 active; also: nearly all actives have a fitted effect of over 55% in size
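HEK293 cells carry an SMN2 […]–luciferase reporter in which exon 7 inclusion puts luciferase in frame. Cells were plated 10-12 h before compound addition, then incubated 30-36 h at 37C. ONE-Glo luminescence was read; sodium butyrate at 4.5 mM final served as control.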
FLuc counter = qHTS profiling assay for firefly luciferase inhibitor/activator using purifed enzyme and Km concentrations of substrates (counterscreen for miR-21 project). purified FLuc, Km substrates, luminescence inhibition. Potency, µM (highest dose often 57.5 µM), most hits filed as inhibitors. 6.9% of 360,000 active. Luciferin 4-monooxygenase (Photinus pyralis), P08659. AID 588342, 2011; also: nearly all actives have a fitted effect of over 55% in size
Target sequence (P08659 whole entry, looked up): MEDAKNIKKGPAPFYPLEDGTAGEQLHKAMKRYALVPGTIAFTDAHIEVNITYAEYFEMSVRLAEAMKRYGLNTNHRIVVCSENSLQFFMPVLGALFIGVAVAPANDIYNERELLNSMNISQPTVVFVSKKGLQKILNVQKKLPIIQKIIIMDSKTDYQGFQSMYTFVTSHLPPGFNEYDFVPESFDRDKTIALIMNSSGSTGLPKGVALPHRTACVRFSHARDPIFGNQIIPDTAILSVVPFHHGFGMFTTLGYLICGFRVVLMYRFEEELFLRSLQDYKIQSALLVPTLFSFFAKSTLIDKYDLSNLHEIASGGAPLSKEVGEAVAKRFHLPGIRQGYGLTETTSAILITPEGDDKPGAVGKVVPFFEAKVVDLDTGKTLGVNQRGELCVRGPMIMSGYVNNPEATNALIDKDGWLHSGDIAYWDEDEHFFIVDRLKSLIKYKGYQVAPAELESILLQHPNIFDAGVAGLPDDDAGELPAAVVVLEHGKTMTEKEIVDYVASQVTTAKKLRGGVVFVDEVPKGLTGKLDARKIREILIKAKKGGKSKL
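Purified P. pyralis luciferase, 10 nM final, with Km-level 10 uM D-luciferin and 10 uM ATP in 50 mM Tris acetate pH 7.5, 10 mM Mg acetate, 0.01% Tween-20, 0.05% BSA; 6-point qHTS titration about 60 µM downward; luminescence read.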
Numbers stand for hits; 0 = inactive; ? = inconclusive; - = not tested or not shown; [ ] = dose if it differs, or a comment. Shown are actives, neighbours in structure and some others; about 9.2% of the full set was active somewhere. Calls follow the shape of the dose curve; as a rule, active = well fitted curve in the direction sought with a large enough effect; inconclusive = small, poorly fitted or top-dose-only effect, or another doubt; inactive = no such curve, though single readings can be large; an effect the other way counts as inactive or inconclusive.

SMILES	ELG1 DNA repair	NPC1 promoter act	ELG1 genotox	Rab9 prom act	SMN2 splice up	FLuc counter
CC(=O)c1ccc2c(c1)Cc1cc(C(C)=O)ccc1-2	?	2.5µM	18µM	1.8µM	-	?
CCOc1ccc(NC(=O)c2ccc(F)c(S(=O)(=O)N3CCN(c4ccccn4)CC3)c2)cc1	9.2µM	0	0	0	0	0
Cc1ccc(NC(=O)CCSCCC(=O)Nc2ccc(C)c(C)c2)cc1C	0	0	0	0	0	16.9µM
COc1cccc(NC(=O)COc2cc(O)c3c(c2)OC(C)(C)CC3=O)c1	?	?	0	?	-	4.26µM
CC(=O)Oc1ccccc1/C=C/c1nc2ccccc2c(=O)o1	0	?	0	?	-	15µM
CCCCOC(=O)c1[nH]c2c(c1C)C(=O)CC(c1cc(OC)c(OC)c(OC)c1)C2 (stereo not drawn)	?	0	0	0	0	0
CC1=N/C(=C\c2ccc(OC(C)C)cc2)C(=O)N1c1ccc(C(=O)O)cc1	0	0	0	0	0	12µM
COc1cccc(-n2c(=O)c3c(C)c(C)sc3n(Cc3ccccc3C#N)c2=O)c1	-	-	-	-	0	0
Cc1c(C(=O)N2CCN(S(=O)(=O)c3cccs3)CC2)oc2ccc(F)cc12	5.17µM	-	0	-	-	-
c1ccc(-c2nnc(SCCC3OCCCO3)o2)cc1	?	2.51µM	?	2.51µM	11.2µM	15.1µM
COCCNc1oc(/C=C/c2ccccc2OC)nc1S(=O)(=O)c1ccccc1	10µM	0	0[9.26 µM]	0	-	0
Cc1cccc(-c2noc(CN(C(=O)c3ccc(C)c(C)c3)C(C)C)n2)c1	-	-	-	-	0	0
O=S(=O)(Nc1ccc(-c2ccc(N3CCCCC3)nn2)cc1)c1ccc(OC(F)(F)F)cc1	-	-	-	-	-	21µM
O=C(OCC(=O)N1CCC(Cc2ccccc2)CC1)c1ccccc1O	0	-	0	-	-	-
COC(=O)c1cccc(NC(=S)NCc2ccc(F)cc2)c1	0	0	0	0	7.1µM	0
CSc1nc(N)n2nc(C(C)(C)C)cc2n1	?	0	0	0	-	16.9µM
COCCNC(=O)c1cnn2c1NC(c1ccco1)CC2C(F)(F)F (stereo not drawn)	0	0	0	0	0	0
CC(C)c1ccc(/C=C2\CC/C(=C\C=N\N(C)C)C2=O)cc1	?	?	3.3µM	?	13µM	2.4µM
COc1ccc(CNC(=O)COC(=O)Cc2ccc(Br)cc2)cc1	0	-	0	-	-	-
Cc1ccc(/C=C/c2ccc3cccc(O)c3n2)s1	?	3.98µM	20.6µM	3.16µM	-	2.69µM
COc1ccc2nc(Nc3ccc4c(c3)OCO4)sc2c1	?	?	5.8µM	4.47µM	?	?
COCCn1c(SCC(=O)N2CCCCCC2)nc2c([nH]c3ccccc32)c1=O	0	0	0	0	-	0
C[C@H](CO)N1C[C@H](C)[C@@H](CN(C)S(=O)(=O)c2cccs2)Oc2c(NC(=O)C3CC3)cccc2C1=O	0	-	0	-	-	-
CCOC(=O)c1sc(NC(C)=O)nc1C	0	0	0	0	0	0
COc1ccc2cc(S(=O)(=O)N3CCCC(C)C3)ccc2c1 (stereo not drawn)	?	0	0	0	-	0
SMILES	ELG1 DNA repair	NPC1 promoter act	ELG1 genotox	Rab9 prom act	SMN2 splice up	FLuc counter
COc1ccc(CN(C)Cc2ccccc2)c(OC)c1OC	0	0	0	0	0	0
Clc1ccc(-c2cnn3c(-c4ccncc4)ccnc23)cc1	?	0.5µM	0	0.35µM	3.2µM	0.95µM
Cc1cc(NC(=O)NC(=O)c2cccc(OC(F)(F)C(F)F)c2)n[nH]1	?	2.5µM	?	2.2µM	5.6µM	0
CCc1ccc(C(=O)c2cn(Cc3ccc(F)cc3)c3cc(OC)c(OC)cc3c2=O)cc1	-	-	-	-	0	0
CCC1CCCCN1C(=O)CSc1nc2c([nH]c3ccccc32)c(=O)n1C (stereo not drawn)	23.1µM	0	0	0	0	0
O=C(NC1CCOCC1)C1CCC(=O)N(Cc2cccc(C(F)(F)F)c2)C1 (stereo not drawn)	0	0	0	0	-	0
CC(=O)c1ccc(N2CCN(C(=O)CCCn3c(=O)[nH]c4ccc(Br)cc4c3=O)CC2)cc1	18.3µM	0	0	0	0	0
Cn1ccc(C(=O)NC(=S)Nc2ccc([N+](=O)[O-])cc2O)n1	?	2.2µM	12µM	2.8µM	-	12µM
CCCSCCCNC(=O)c1ccc(C)c(NC(=O)c2nsc3ccccc23)c1	-	-	-	-	-	0
COc1ccc(NC(=O)/C=C/c2ccc(OC(F)F)cc2)cn1	?	0	0	0	-	12µM
CNc1c([N+](=O)[O-])cnn1-c1ccccc1Cl	?	0	0	0	0	15.1µM
CC(C)CN(CC#N)CC(C)C	-	-	-	-	0[9.22 µM]	-
O=C(Nc1ccccc1)Nc1nc(-c2ccccc2)cs1	0	0	0	0	-	?
CC(C)CC(=O)Nc1ccc(C(=O)COC(=O)C2=COCCO2)cc1	0	0	0	0	-	0
CC12C=C(/C=C/c3ccc(Br)cc3)C(C)(C1)[C@H](c1ccc(Br)cc1)CC2=O (stereo partly drawn)	-	-	-	-	0	-
C[C@]1(c2ccccc2)O[C@@H]2C[C@@H]3[C@@H]4CCC5=CC(=O)C=C[C@@]5(C)[C@]4(F)[C@H](O)C[C@]3(C)[C@@]2(C(=O)CO)O1	-	-	-	-	0[9.22 µM]	-
Cc1nc2nc(CSc3ccc(Cl)cc3)cc(=O)n2[nH]1	0	0	0	0	0	?
CC(=O)Nc1sc(N/N=C\c2ccccc2)nc1-c1cccs1	?	0	?	0	0	19µM
COc1ccc(C(=O)Nc2nnc(S(=O)(=O)N3CCN(c4ccc(C)cc4)CC3)s2)cc1	-	-	-	-	-	0
COc1ccc(CCN2C(=O)N[C@@H](CCC(=O)O)C2=O)cc1	0	0	0	0	-	0
CCSc1nnc(NC(=O)Nc2cccc(C)c2)s1	?	?	0	?	-	11µM
COc1ccc(OC)c(C2=NNC(=NCc3ccc4c(c3)OCO4)SC2)c1	0	0	0	0	0	0
COc1cc(C=O)ccc1OCCCOc1ccccc1C(=O)O	?	?	0	?	0	1.9µM
Cc1ccc(C)c(N2CCN(C(=O)c3ccc(CS(=O)Cc4ccc(Cl)cc4)o3)CC2)c1 (stereo not drawn)	15µM	0	0	0	-	0
CC(C)NC(=O)N(C)C[C@H]1Oc2c(NC(=O)Nc3ccc4c(c3)OCO4)cccc2C(=O)N([C@H](C)CO)C[C@@H]1C	?	-	0	-	-	-
O=C1c2ccccc2-c2n[nH]c3cccc1c23	-	?	-	0	0	-
CCn1cc(C(=O)O)c(=O)c2cnc(N3CCN(C(=S)Nc4ccccc4Cl)CC3)nc21	12µM	0	0	0	-	0
Cc1cc(NC(=O)c2sc3ccccc3c2O)no1	?	1.58µM	10.3µM	3.16µM	-	9.53µM
COc1cccc(C(=O)Nc2ccc3c(c2)C(=O)N(CC2CCCO2)C3=O)c1 (stereo not drawn)	?	0	0	0	-	9.5µM
